Cycloheximide cs: counter-screen hit for Shiga toxin inhibitors, cycloheximide; 300,000 compounds, 12% hits; AID 2314; max response, %; cell reporter, cycloheximide protein synthesis inhibition counterscreen; in the data active = max response mostly above about 13%, no sharp cut-off; inactive = mostly below about 14%; also: read at 38.3 µM for the half of the compounds with a filed dose; 0% is about no effect
Shiga inhibitor: blocks Shiga toxin action in Vero cells; Vero cells, Shiga toxin protein synthesis inhibition reporter; inhibition, % at 38.7 µM; 290,000 compounds, 9.2% hits; in the data active = inhibition mostly above about 28%, no sharp cut-off; inactive = mostly below about 43%; also: 0% is about no effect
LmPK inhibitor: inhibitors of Leishmania mexicana pyruvate kinase. Potency, µM (series often up to 57.5 µM), for the others: at the highest dose activity change, negative = inhibition, hits mostly inhibitors. 290,000 compounds, 0.37% hits. AID 1721. Q27686. purified LmPK, Kinase-Glo ATP luminescence, 1 h; also: potency is read from the fitted curve at half-maximal effect; % is scaled to controls: 0 for no effect and ±100 for the full control effect
Target sequence (Q27686 whole entry, looked up): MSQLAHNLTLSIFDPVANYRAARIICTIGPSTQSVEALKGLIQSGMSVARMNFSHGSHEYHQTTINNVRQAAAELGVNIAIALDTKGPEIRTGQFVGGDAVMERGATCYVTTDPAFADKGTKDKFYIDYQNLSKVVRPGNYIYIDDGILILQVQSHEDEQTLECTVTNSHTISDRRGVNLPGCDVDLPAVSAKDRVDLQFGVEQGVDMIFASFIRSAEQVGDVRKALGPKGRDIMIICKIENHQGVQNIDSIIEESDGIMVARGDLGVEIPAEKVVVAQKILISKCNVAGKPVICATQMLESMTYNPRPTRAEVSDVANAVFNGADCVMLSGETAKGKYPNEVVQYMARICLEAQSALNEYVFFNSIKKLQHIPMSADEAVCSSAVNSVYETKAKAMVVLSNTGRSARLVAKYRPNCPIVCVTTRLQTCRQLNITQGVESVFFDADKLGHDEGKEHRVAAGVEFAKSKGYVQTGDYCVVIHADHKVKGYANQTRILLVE
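0.1 nM LmPK, 0.5 mM PEP, 0.1 mM ADP; 50 mM imidazole pH 7.2, 7 mM MgCl2, 50 mM KCl; 1 h RT. Kinase-Glo luminescence readout, normalized to no-enzyme (full inhibition) and uninhibited wells.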
Pf growth 48h: P. falciparum growth inhibition at 48 hours (one generation); P. falciparum luciferase growth in erythrocytes, 48 h; Potency, µM (titrated, usually from 28.7 µM), inactives show at the top dose activity change, negative = inhibition, most hits filed as inhibitors; 310,000 compounds, 5.9% hits; also: potency is read from the fitted curve at half-maximal effect; % is scaled to controls: 0 for no effect and ±100 for the full control effect
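Luciferase-expressing P. falciparum in infected erythrocytes (2% hematocrit, 0.1% parasitemia final) in RPMI 1640/0.5% Albumax were exposed to compound for 48 hours at 37 C, 5% CO2; growth read as luminescence.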
Pf growth 96h: P. falciparum growth inhibition at 96 hours; AID 504834; 320,000 compounds, 6.9% hits; P. falciparum luciferase reporter growth, 96 h; Potency, µM (highest dose often 28.7 µM), for inactives: at the top dose activity change, negative = inhibition, actives largely listed as inhibitors; also: potency is read from the fitted curve at half-maximal effect; % is scaled to controls: 0 for no effect and ±100 for the full control effect
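Plates of compound plus infected erythrocytes (2% hematocrit, 0.05% parasitemia final) incubate 96 hours, 37 C, 5% CO2. Detection reagent added; reduced luminescence from the parasites' luciferase reporter flags inhibition.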
* = called active by the depositor. Most compounds without a hit are left out; they make up all but 22% or so of the library. Unless noted, calls follow the shape of the dose curve; as a rule, active = well fitted inhibition curve with a large enough effect; inconclusive = small, poorly fitted or top-dose-only effect, or another doubt; inactive = no such curve, though single readings can be large or run the other way.

`O=C(CCc1nnc(C2CCCCC2)o1)N1CCN(c2ccccc2F)CC1` gave Cycloheximide cs 71*, Shiga inhibitor 89*, LmPK inhibitor -8%, Pf growth 48h 62% and Pf growth 96h inconclusive.
CCCCN(C(=O)CSc1cc(C)c2ccccc2n1)c1c(N)n(Cc2ccccc2)c(=O)[nH]c1=O was read as Cycloheximide cs -1, Shiga inhibitor -6, LmPK inhibitor -4%, Pf growth 48h -11% and Pf growth 96h inconclusive.
Screening Cc1ccc(C2CC(=O)C=C(NCC(C)C)C2)cc1 (configuration not stated) returned Cycloheximide cs -2, Shiga inhibitor -3, LmPK inhibitor -2%, Pf growth 48h inconclusive and Pf growth 96h -1%.
For CO/N=C(/C(=O)N[C@@H]1C(=O)N2C(C(=O)O)=CCS[C@H]12)c1csc(N)n1 the results were Pf growth 48h -21% and Pf growth 96h -13%.
For O=C(CCCCC(=O)Nc1ccccc1)Nc1ccccc1 the results were Cycloheximide cs -2, LmPK inhibitor 3%, Pf growth 48h 9% and Pf growth 96h -1%.
O=C(Cn1cnc2ccccc2c1=O)NCCC(=O)Nc1ccc2c(c1)OCCO2 was read as Cycloheximide cs 4, Shiga inhibitor 35, LmPK inhibitor -3%, Pf growth 48h 52% and Pf growth 96h 10µM*.
Screening CC1(C)Cc2c(cnn2-c2ccccc2)C(NC(=O)CCCn2cncn2)C1 (configuration not stated) returned Cycloheximide cs 24*, Shiga inhibitor 29, LmPK inhibitor 1%, Pf growth 48h -19% and Pf growth 96h 12µM*.
For Cc1cc(C)nc(OC(C(=O)O)C(OCC(C)C)(c2ccccc2)c2ccccc2)n1 (configuration not stated) the results were Cycloheximide cs -2, Shiga inhibitor -5, LmPK inhibitor 6%, Pf growth 48h 7% and Pf growth 96h -6%.
COc1cccc(N2CC(O)=C(c3nc4ccccc4s3)C2=N)c1 was read as Cycloheximide cs 33*, Shiga inhibitor 54*, LmPK inhibitor -6%, Pf growth 48h 5% and Pf growth 96h 0%.
`O=C(NNc1c(Cl)cccc1Cl)c1c(F)cccc1Cl` gave Cycloheximide cs -1, Shiga inhibitor -4, LmPK inhibitor 2%, Pf growth 48h 7% and Pf growth 96h inconclusive.
For O=C(NCc1ccco1)/C(=C/C=C\c1ccccc1)NC(=O)c1ccc(Br)o1 the results were Cycloheximide cs 3, Shiga inhibitor 15, LmPK inhibitor 1%, Pf growth 48h inconclusive and Pf growth 96h 20%.
For CC(=O)c1cc(C#N)c(SCc2ccccn2)nc1C the results were Cycloheximide cs 47*, Shiga inhibitor 68*, LmPK inhibitor 1%, Pf growth 48h 122% and Pf growth 96h 124%.
For COc1ccc(C(=O)CSc2nnc(NC(=O)C3CC(=O)N(c4ccccc4)C3)s2)cc1 (configuration not stated) the results were Cycloheximide cs -2, Shiga inhibitor -14, LmPK inhibitor -1%, Pf growth 48h 12% and Pf growth 96h -27%.
O=C(O)CCc1nc2cc(C(F)(F)F)ccc2n(Cc2ccccc2)c1=O was read as Cycloheximide cs 2, Shiga inhibitor -4, LmPK inhibitor 1%, Pf growth 48h -12% and Pf growth 96h -13%.
`CN1CCN(C(=O)/C=C/c2ccc([N+](=O)[O-])o2)CC1` gave Cycloheximide cs 19*, Shiga inhibitor 29*, LmPK inhibitor -1%, Pf growth 48h 12µM* and Pf growth 96h inconclusive.
`Cc1nn2c(NCCN3CCOCC3)c3c(nc2c1-c1ccccc1)CCCC3` gave Cycloheximide cs 2, Shiga inhibitor -5, LmPK inhibitor 1%, Pf growth 48h inconclusive and Pf growth 96h 13µM*.
CN1C(=O)/C(=C/c2ccc(O)c([N+](=O)[O-])c2)N(C)C1=S was read as Cycloheximide cs -2, Shiga inhibitor 2, LmPK inhibitor -21%, Pf growth 48h 4% and Pf growth 96h 1%.
Screening COc1ccc(CNC(=O)CSc2nn3c(=O)c(C(C)(C)C)nnc3s2)cc1OC returned Cycloheximide cs -1, Shiga inhibitor -7, LmPK inhibitor 3%, Pf growth 48h inconclusive and Pf growth 96h inconclusive.
Screening Cc1cc(OCC(=O)Nc2cccnc2)c2c(C)cc(=O)oc2c1 returned Cycloheximide cs -8, Shiga inhibitor -10, LmPK inhibitor -9%, Pf growth 48h inconclusive and Pf growth 96h inconclusive.
Cc1cccc(CSc2nnc(-c3cnccn3)n2C)c1 was read as Cycloheximide cs 17*, Shiga inhibitor 45*, LmPK inhibitor 1%, Pf growth 48h -36% and Pf growth 96h 33%.
Screening CCCCN(C)CCNC(=O)c1nn(-c2ccc(OC)cc2)c(=O)c2c1c1ccccc1n2C returned Cycloheximide cs -5, Shiga inhibitor -8, LmPK inhibitor -3%, Pf growth 48h inconclusive and Pf growth 96h 2.6µM*.
Screening O=C1CC2c3ccccc3C1C1C(=O)N(Cc3ccccc3)C(=O)C21 (configuration not stated) returned Cycloheximide cs -1, Shiga inhibitor -17, LmPK inhibitor -1%, Pf growth 48h 25% and Pf growth 96h -12%.
For Cc1cc(CN(C)C(=O)c2ccc(OC3CCN(S(=O)(=O)N(C)C)CC3)cc2)n[nH]1 the results were Cycloheximide cs 8, Shiga inhibitor -5, LmPK inhibitor 1%, Pf growth 48h inconclusive and Pf growth 96h 4%.
`CCn1cc(C(=O)O)c(=O)c2cc(F)c(N3CCN(S(=O)(=O)c4ccc(NC(=O)OC)cc4)CC3)cc21` gave Cycloheximide cs -4, Shiga inhibitor -5, LmPK inhibitor 6%, Pf growth 48h 4.7µM* and Pf growth 96h inconclusive.
O=C(Nc1ccon1)Nc1ccc(Cl)cc1Cl was read as Cycloheximide cs 25*, Shiga inhibitor 42*, LmPK inhibitor -6%, Pf growth 48h 31% and Pf growth 96h 37%.
For O=C(CN1CCCCCC1)Nc1ccccc1F the results were Cycloheximide cs 8, Shiga inhibitor -3, LmPK inhibitor -3%, Pf growth 48h 5% and Pf growth 96h -16%.
`COc1ccc(CNC(=O)COc2ccc(S(=O)(=O)N3CCOCC3)cc2C)cc1` gave Cycloheximide cs -10, Shiga inhibitor -2, LmPK inhibitor 1%, Pf growth 48h 0% and Pf growth 96h inconclusive.
S=c1[nH]nc(-c2ccco2)n1/N=C/C(Cl)=C/c1ccccc1 was read as Cycloheximide cs 53*, Shiga inhibitor 73*, LmPK inhibitor 1%, Pf growth 48h 5.2µM* and Pf growth 96h 65%.
CCOC(=O)c1ccc(-c2ccc(/C=N/NC(=O)c3cncc(Br)c3)o2)cc1 was read as Cycloheximide cs 13*, Shiga inhibitor 40*, LmPK inhibitor 1%, Pf growth 48h inconclusive and Pf growth 96h 55%.
CCCn1cc(S(=O)(=O)c2ccc(OC)cc2)c(=O)c2cc(OCC)ccc21 was read as Cycloheximide cs 0, Shiga inhibitor 29, LmPK inhibitor 9%, Pf growth 48h -24% and Pf growth 96h inconclusive.
